Results on ten compounds are retold here after PubChem BioAssay (NCATS).

SMILES strings stand for the structures. Records with an inconclusive call do not appear. Active and inactive are the calls of the source. Unless noted, how the calls were made is not given here.

Assay [1] is described as follows: qHTS profiling of the MIPE4 collection as inhibitors of Plasmodium falciparum (3D7) proliferation (AID 743344).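 Further: scaled between DMSO vehicle wells and 0.29 µM artemisinin as full inhibition.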 Particulars: P. falciparum 3D7 in erythrocytes, SYBR Green DNA fluorescence, 72 h; at 28.5 µM unless noted. In a few lines: (§1)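 Parasite DNA was quantified by SYBR Green I fluorescence (ex 485, em 535 nm) after overnight lysis in saponin/Triton buffer at room temperature. Cultures at 0.3% parasitemia and 2.5% hematocrit were first exposed to compound for 72 h at 37 C; signals were normalised to artemisinin (0.29 uM) and vehicle wells.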
Background: qHTS replaces the single test concentration by a dilution series.

Assay [2] can be described thus: qHTS profiling of the MIPE4 collection as inhibitors of Plasmodium falciparum (DD2) proliferation (Rep 2) (AID 743346). Particulars: P. falciparum Dd2 in erythrocytes, SYBR Green DNA, 72 h; at 28.5 µM unless noted. In a few lines: as §1
Assay [3] in a line: qHTS profiling of the MIPE4 collection as inhibitors of Plasmodium falciparum (HB3) proliferation (AID 743347).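 Further: plate controls were DMSO vehicle wells for no effect and artemisinin wells for full effect.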 To be noted: P. falciparum HB3 in erythrocytes, SYBR Green DNA, 72 h; at 28.5 µM unless noted. In a few lines:
as §1

Assay [4] is described as follows: High-throughput drug toxicity screening in the BPDCN cell line Gen2.2 (AID 1224824).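 Further: cells exposed to compounds for 48 h before reading.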 To be noted: Gen2.2 BPDCN cells; at 45.8 µM (top of the series) unless noted. In a few lines:
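Gen2.2 cells (500/well) in phenol red-free RPMI with 10% FBS were exposed to compounds for 48 h at 37 °C, 5% CO2. Viability was read by CellTiter-Glo luminescence and normalized to DMSO (100%) and 9.2 uM bortezomib (0%).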

A short description of assay [5]: High-throughput drug toxicity screening in the BPDCN cell line Cal-1 (AID 1224825). Particulars: Cal-1 BPDCN cell viability, qHTS; at 45.8 µM (top of the series) unless noted. In a few lines: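 CellTiter-Glo luminescence after 48 h compound exposure; percent activity scaled with DMSO as 100% and bortezomib (9.2 uM final) as 0%. Cal-1 cells seeded at 500/well in RPMI, 10% FBS, no phenol red.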

Assay [6] is described as follows: qHTS assay for measurement of the activity of small molecule inhibitors on Zika virus induced Caspase-3 activity in human iPSC derived neural progenitor cells (hNPCs) (AID 1224857; active means well fitted inhibition curve with a large enough effect; further: nearly all actives have a fitted effect of over 65% in size; further: potency means the concentration at half of the fitted maximal effect). In a few lines:
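Caspase-3/7 induction by a 6-hour ZIKV infection was quantified with a luminescent Caspase-Glo 3/7 reagent incubated 30 minutes at room temperature. Compounds were preincubated with hNPCs for 1 hour; inhibition was calculated against uninfected and infected control wells.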

Assay [7] is described as follows: qHTS assay for measurement of the activity of small molecule inhibitors on Zika virus induced Caspase-3 activity in human astrocytoma cells (AID 1224859; active means well fitted inhibition curve with a large enough effect;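 further: plate controls were ZIKV-infected untreated cells for no effect and uninfected cells for full effect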). In a few lines:
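In SNB-19 cells plated at 250 cells/well and grown 16-20 h, compounds were applied 1 h before ZIKV (2 FFU/cell). Six hours later caspase-3/7 luminescence was recorded.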

Assay [8] in a line: qHTS Screen of the MIPE 4.0 Collection Against Ewings Sarcoma (RDES) (AID 1259252; active means well fitted inhibition curve with a large enough effect; further: nearly all actives have a fitted effect of over 35% in size; further: potency means the concentration at half of the fitted maximal effect). In a few lines: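 Viability screen: 48 h incubation at 37C, 95% humidity, 5% CO2 with serially titrated compound, followed by CellTiter-Glo readout.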
The nature of assay [9]: qHTS profiling of the MIPE4 collection as inhibitors of Plasmodium falciparum (DD2) proliferation (AID 743345). Particulars: P. falciparum Dd2 in erythrocytes, SYBR Green DNA, 72 h; at 28.5 µM unless noted. In a few lines:
as §1

In assay [1], `CC(C)(F)C[C@H](N[C@@H](c1ccc(-c2ccc(S(C)(=O)=O)cc2)cc1)C(F)(F)F)C(=O)NC1(C#N)CC1` showed a parasite growth, % of DMSO control of 56.4%. This compound also registered a parasite growth, % of control (lower = inhibition) in assay [2] of 61%. In assay [3], the growth, % of control amounted to 68.4%. Also, the cell viability, % of control (lower = more cytotoxic) in assay [4] is 153%. In assay [5], this compound yielded a viability (% of control) of 99.1%. In addition, the Potency result in [6] and in assay [7] was “inactive” in each case. Besides, in assay [8], the Potency is 18.7 µM (active).
In the case of `O=C(Nc1ncc(SCCN2CCCC2)s1)[C@]1(c2ccc(S(=O)(=O)C3CC3)cc2)C[C@@H]1C1CCCCC1`, the parasite growth, % of DMSO control in [1] came out at 6.74%. For the same compound, the parasite growth remaining, % of DMSO control (lower = more inhibition) in [9] was determined as 7.78%. This compound had a growth, % of control in assay [3] of 10.1%. Also, in assay [4], the cell viability, % of control (lower = more cytotoxic) stood at 116%. Further, the viability (% of control) in assay [5] came out at 92.3%. Further, the Potency entry in [6] and in assay [7] was “inactive” throughout. Further, in assay [8], the Potency was 13.2 µM (active).
For the compound `CC(=O)O[C@]1(C(C)=O)CC[C@H]2[C@@H]3C=C(Cl)C4=CC(=O)[C@@H]5C[C@H]5[C@]4(C)[C@@H]3CC[C@@]21C`, in [1], the parasite growth, % of DMSO control was 21.6%. In addition, in assay [2], the parasite growth, % of control (lower = inhibition) was determined as 18.7%. This compound also returned a growth, % of control in assay [3] of 20.1%. Besides, in [4], the cell viability, % of control (lower = more cytotoxic) was found to be 42.4%. In assay [5], this compound yielded a viability (% of control) of 18%. The Potency result in assay [6] and in [7] was “inactive” each time. The Potency in [8] was 9.35 µM (active).
In assay [1], `C#C[C@]1(O)CC[C@H]2[C@H]3CCc4cc(OC)ccc4[C@H]3CC[C@@]21C` gave a parasite growth, % of DMSO control of 76.5%. Also, in [9], the parasite growth remaining, % of DMSO control (lower = more inhibition) amounted to 98.2%. The compound also registered a growth, % of control in assay [3] of 87.7%. The cell viability, % of control (lower = more cytotoxic) in assay [4] was 211%. This compound gave a viability (% of control) in assay [5] of 98%. Further, the Potency result in assay [6] and in assay [7] was “inactive” each time. Moreover, in assay [8], the Potency is 20.9 µM (active).
`CCC(C)SSc1ncc[nH]1` (configuration not stated) returned a parasite growth, % of DMSO control in assay [1] of 86.2%. Also, the parasite growth remaining, % of DMSO control (lower = more inhibition) in [9] came to 94.1%. The same compound yielded a parasite growth, % of control (lower = inhibition) in assay [2] of 89.6%. The growth, % of control in assay [3] was determined as 92.3%. Also, in assay [4], the cell viability, % of control (lower = more cytotoxic) is 7.07%. The viability (% of control) in assay [5] worked out at 6.97%. Besides, the Potency in [6] is 26.4 µM (active); in [8] it was 23.5 µM (active). For the same compound, the Potency entry in [7] is “inactive”.
With `Nc1ncnc2c1ncn2[C@@H]1O[C@H](CO)[C@@H](O)[C@@H]1O`, the parasite growth, % of DMSO control in assay [1] is 6.49%. The parasite growth remaining, % of DMSO control (lower = more inhibition) in assay [9] turned out to be 98%. In addition, the parasite growth, % of control (lower = inhibition) in assay [2] worked out at 6.61%. In addition, the growth, % of control in [3] stood at 6.56%. For the same compound, the cell viability, % of control (lower = more cytotoxic) in assay [4] came out at 108%. For the same compound, the viability (% of control) in [5] was 18.3%. Further, the Potency entry in assay [6] and in assay [7] was “inactive” each time. The Potency in assay [8] is 16.6 µM (active).
`Cc1cnc(-c2cc(N3CCN(C(=O)CCS(C)(=O)=O)CC3)ncc2Cl)c(C)c1` yielded a parasite growth, % of DMSO control in assay [1] of 58.6%. Further, the parasite growth remaining, % of DMSO control (lower = more inhibition) in [9] came out at 93.9%. This compound also registered a growth, % of control in [3] of 76.4%. Also, in assay [4], the cell viability, % of control (lower = more cytotoxic) amounted to 120%. In [5], the viability (% of control) turned out to be 64.7%. Further, the Potency result in assay [6], in assay [7] and in assay [8] was “inactive” in each case.
In the case of `FC(F)(F)c1ccc(C=Cc2nc(COc3ccc(CCCCn4ccnn4)cc3)co2)cc1`, in [1], the parasite growth, % of DMSO control worked out at 77.3%. For the same compound, in assay [2], the parasite growth, % of control (lower = inhibition) was 62.6%. For the same compound, in [3], the growth, % of control is 83.1%. For the same compound, the cell viability, % of control (lower = more cytotoxic) in assay [4] came out at 102%. Besides, in assay [5], the viability (% of control) amounted to 17.8%. Also, the Potency entry in assay [6] and in [7] was “inactive” throughout. Moreover, in assay [8], the Potency is 0.059 µM (active).
For `COc1c(C)c2c(c(O)c1CC=C(C)CCC(=O)O)C(=O)OC2`, the parasite growth, % of DMSO control in assay [1] amounted to 15.7%. For the same compound, the parasite growth remaining, % of DMSO control (lower = more inhibition) in assay [9] was 17.9%. This compound returned a growth, % of control in assay [3] of 7.33%. The cell viability, % of control (lower = more cytotoxic) in assay [4] came to 94.4%. Further, the viability (% of control) in assay [5] came to 16.3%. Further, the Potency entry in assay [6] and in [7] was “inactive” each time. The Potency in [8] was 3.72 µM (active).
Turning to `CC(=O)OCC(=O)[C@@]1(O)CC[C@H]2[C@@H]3CCC4=CC(=O)C=C[C@]4(C)[C@@H]3[C@@H](O)C[C@@]21C`, in [1], the parasite growth, % of DMSO control amounted to 77.8%. Besides, the parasite growth remaining, % of DMSO control (lower = more inhibition) in [9] amounted to 102%. The growth, % of control in assay [3] was 80.7%. In addition, the cell viability, % of control (lower = more cytotoxic) in assay [4] was determined as 165%. For the same compound, in [5], the viability (% of control) came to 58.1%. The Potency result in [6], in assay [7] and in assay [8] was “inactive” in each case.
